# HttQ103 aggreg: reduces HttQ103-GFP aggregates in PC12 cells. PC12 HttQ103-GFP aggregates, Acumen cytometry, 40 h. Potency, µM (titrated, usually from 46.1 µM), hits mostly inhibitors. 1.1% of 220,000 active; note: nearly all actives have a fitted effect of over 60% in size
#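 Quantitative HTS on tebufenozide-induced (100 nM) PC12 cells stably expressing polyQ103 Huntingtin exon 1–GFP. Reduction of bright GFP aggregates, detected by laser scanning cytometry after lysis, identified actives across the titration.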
# PNC inhibitor: perinucleolar compartment assembly inhibition. PC3M PTB-GFP, PNC prevalence imaging, 16 h; stronger effect = lower value. activity change (PNC), negative = inhibition, % at 10 µM. 3.1% of 140,000 active. AID 2417;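 active = readout at or below -70, meaning at least 70% loss of cells showing the perinucleolar compartment, a nuclear body marking cancer cells; inconclusive = readout between -30 and a set limit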
#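 PC3M cells stably expressing PTB-GFP, 750–1000 cells/well, treated 16 h at 37 °C with compound (23 nl of library stock), in duplicate. After paraformaldehyde fixation and Hoechst stain, imaged at 20x; PNC prevalence scored by image analysis.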
# GoLoco inh red: inhibitors of human Gai1-RGS12 GoLoco interaction (red fluorophore). P63096. Gai1:RGS12 GoLoco peptide FP, rhodamine, 10 min. Potency, µM (titrated, usually from 61.6 µM), usual class: inhibitors. 0.44% of 230,000 active; active = well fitted inhibition curve with a large enough effect, not every such curve was filed as active; inactive = no such curve, though single readings can be large or run the other way; note: nearly all actives have a fitted effect of over 30% in size
# ALDH1A1 inh: ALDH1A1 (human) enzyme inhibition; Purified ALDH1A1, NADH fluorescence, propionaldehyde substrate; Potency, µM (top dose mostly 75.3 µM), actives largely listed as inhibitors; 7.3% of 220,000 active; AID 1030; active = well fitted inhibition curve with a large enough effect, not every such curve was filed as active; inconclusive = small, poorly fitted or top-dose-only effect, or another doubt; inactive = no such curve, though single readings can be large or run the other way
# Target sequence (P00352 whole entry, looked up): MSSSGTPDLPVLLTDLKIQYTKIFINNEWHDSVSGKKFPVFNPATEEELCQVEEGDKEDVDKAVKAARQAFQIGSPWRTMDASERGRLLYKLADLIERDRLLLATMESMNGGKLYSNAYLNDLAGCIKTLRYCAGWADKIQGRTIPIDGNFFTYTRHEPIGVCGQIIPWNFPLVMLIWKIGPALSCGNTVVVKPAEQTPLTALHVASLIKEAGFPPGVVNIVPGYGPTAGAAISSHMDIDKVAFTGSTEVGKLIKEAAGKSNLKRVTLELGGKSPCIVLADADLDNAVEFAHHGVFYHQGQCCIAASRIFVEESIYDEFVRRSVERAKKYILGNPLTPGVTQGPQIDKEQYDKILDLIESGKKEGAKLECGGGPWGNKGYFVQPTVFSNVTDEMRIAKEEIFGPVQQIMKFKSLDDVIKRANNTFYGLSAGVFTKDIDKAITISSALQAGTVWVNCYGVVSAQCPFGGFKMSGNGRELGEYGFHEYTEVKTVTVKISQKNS
# HTT cytoprotect: cytoprotection in Huntington HTT-Q103 PC12 cell model | Potency, µM (highest dose often 56.4 µM), usual class: activators | PC12 HTT-Q103 induced, cytoprotection, ATP luminescence, 40 h | 0.14% of 230,000 active; note: nearly all actives have a fitted effect of over 45% in size
#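 PC12 cells with ecdysone-inducible HTT exon 1 Q103-GFP, induced with 100 nM tebufenozide and co-treated with library compounds in a dose series (1536-well, 1500 cells/well). Cytoprotection read as ATP content by ATPlite luminescence.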
# HPGD inh: HPGD (human) dehydrogenase inhibition | P15428 | purified HPGD, NADH fluorescence kinetic, PGE2 substrate | Potency, µM, usual class: inhibitors | 4.3% of 150,000 active | AID 894; active = well fitted inhibition curve with a large enough effect, not every such curve was filed as active; inconclusive = small, poorly fitted or top-dose-only effect, or another doubt; inactive = no such curve, though single readings can be large or run the other way
#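 NADH formation kinetics: reaction with 30 uM PGE2 and 1 mM NAD+ (final), 20 nM enzyme, Tris-HCl pH 8 with Tween 20, after 15 min compound preincubation at room temperature. Fluorescence change, last versus first of five reads.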
# A number is an active result; . = inactive; ? = inconclusive; / = no result given; [ ] = remark or other dose. Sampled rows, rich in hits. Any-hit rate of the full collection: about 11%. Unless noted, calls come from the whole dose curve; as a rule, active = well fitted curve in the direction sought with a large enough effect; inconclusive = small, poorly fitted or top-dose-only effect, or another doubt; inactive = no such curve, though single readings can be large; an effect the other way counts as inactive or inconclusive.
SMILES,HttQ103 aggreg,PNC inhibitor,GoLoco inh red,ALDH1A1 inh,HTT cytoprotect,HPGD inh
O=C(O)c1cn(Cc2ccccn2)c(=O)c2ccccc12,.,/,.,.,.,/
Cn1c(SCc2nnc(-c3ccccc3Br)o2)nc2sc3c(c2c1=O)CCC3,?,.,.,.,.,8.9µM
Cc1cccc(OCc2nnc(N)s2)c1C,.,.,.,.,.,.
CC(C)(C)c1cnnn1-c1ccc(C(=O)CCl)cc1,.,?,.,0.708µM,.[10 µM],14.1µM
NS(=O)(=O)c1ccc(CCNC(=O)COC(=O)CC(c2ccccc2)c2ccccc2)cc1,.,/,.,.,.,/
CCN1CCN(Cc2ccc(NC(=O)c3cc(NC(=O)c4cnnc5ccccc45)cc(OC)c3)cc2C(F)(F)F)CC1,.[9.22 µM],/,.,/,.[10 µM],/
O=C(Oc1ccc(-c2cnc3ccccc3n2)cc1)c1cc([N+](=O)[O-])ccc1Cl,.,.,.,0.224µM,.,.
Cc1ccc(S(=O)(=O)N(C)CC(=O)Nc2ccncc2)cc1,.,?,.,.,.[0.074 µM],.
CC1(C)NC(=O)N(CCCCOc2ccc3c(c2)CCC3)C1=O,.[9.22 µM],?,.,?,.,.
CC(C)CN1CCC(CN(C)Cc2nc(-c3cnccn3)no2)CC1,.,/,.,.,.,/
CCCn1c(C)nc2c(NCCN(C(C)C)C(C)C)nc(C)nc21,/,/,.,.,.,.
N#CCc1nc(CSc2nc3ccccc3s2)cs1,.,.,.,?,.,25µM
COc1ccc(CNC(=O)COc2ccc(C)nc2[N+](=O)[O-])cc1,?,/,.,?,.[10 µM],/
CC(C)C[C@@H](CC(=O)N[C@@H](CCC(=O)O)CC(=O)O)NC(=O)[C@@H]1CNCC[C@H]1NC(=O)C[C@H](CCCN)NC(=O)C[C@H](CO)NC(=O)[C@@H]1CNCC[C@H]1N,/,/,.,?,.[1.9 µM],.
CN(C(=O)c1ccc2c(Cl)c3c(nc2c1)CCC3)c1ccccc1,.,.,.,?,/,4.47µM
CCOC(Cn1cc(C)c(=O)[nH]c1=O)OCC,.,/,.,.,.,/
CCCC(=O)NC(=S)Nc1cccc(C(C)=O)c1,.,.,.,.,.,16µM
Cc1cccc(OCc2n[nH]c(=S)o2)c1,.,-82,.,?,.[10 µM],.
S=C(Nc1cccnc1)Nc1cccc2cnccc12,.,/,.,13µM,.,/
COc1ccc(NC(=O)CSc2ccc(F)cc2)cc1S(=O)(=O)N1CCCCC1,.,.,.,15µM,.[10 µM],.
O=C(O)c1ccc2c3c(cccc13)C(=O)N(c1ccccc1O)C2=O,/,/,/,/,.,/
CC(C)c1ccc(N2C(=O)CC(Sc3ncn[nH]3)C2=O)cc1 (configuration not stated),.[9.22 µM],.,.,0.13µM,.,16µM
Cc1ccc(OCc2n[nH]c(=S)n2C2CCCCC2)cc1,.,.,.,14.1µM,.,14.1µM
Cc1cc(C)cc(NS(=O)(=O)c2cnc(Cl)c(Cl)c2)c1,.,?,.,3.5µM,.,.
COc1cccc(C(=O)COc2ccc3c(C)c(Cc4ccccc4)c(=O)oc3c2)c1,.,.,.,0.63µM,.[10 µM],.
SMILES,HttQ103 aggreg,PNC inhibitor,GoLoco inh red,ALDH1A1 inh,HTT cytoprotect,HPGD inh
COc1cccc(C2C(C#N)=C(N)N(c3ncn[nH]3)C3=C2C(=O)CCC3)c1 (configuration not stated),.,?,.,.,/,.
COc1cc(/C=C2/S/C(=N/S(=O)(=O)c3ccccc3)NC2=O)c([N+](=O)[O-])cc1OC,?,?,.,.,.,5µM
COc1cccc(-c2nnn(CC(=O)O)n2)c1,.,-91,.,.,.[1.9 µM],.
S=C(NCc1cccs1)Nc1cccc(Cl)c1,.,.,.,.,.[10 µM],13µM
COC(c1ccccc1Br)C(C)/C=C/CCO (configuration not stated),/,/,/,3.16µM,?,/
CCOC(=O)c1cccc(S(=O)(=O)N2CCOCC2)c1,.[9.22 µM],/,.,.,.[10 µM],/
CCOc1ccc(N=c2cc(-c3ccc(OC)cc3)oc3ccccc23)cc1,3.2µM,.,.,.,.[10 µM],.

# From PubChem BioAssay
